Source: PubChem BioAssay (The Scripps Research Institute Molecular Screening Center)
Most compounds without a hit are left out; they make up all but 3.5% or so of the library.
MITF primary = human MITF inhibition, primary screen. AlphaScreen MITF homodimerization, bead proximity signal. inhibition, % at 2.6 µM. O75030. AID 1259374. actives 0.91% (n = 650,000); in the data active = inhibition above about 50%;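 note: 0% = vehicle wells with protein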
FBW7 act = activators of human E3 ligase FBW7. Q969H0. AlphaScreen FBW7–phospho-cyclin E peptide binding, activator screen. normalized activity (activation), % at 26.1 µM. actives 0.13% (n = 650,000). AID 1259310; in the data active = normalized activity above about 1.9%;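 note: purified mutant Fbw7 with reduced substrate affinity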
GPR151 ag = human GPR151 activation; PathHunter beta-arrestin GPR151 cells, luminescence; actives 1% (n = 650,000); activation, % at 11.2 µM; Q8TDV0; AID 1508602; in the data active = activation above about 4.9%;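 note: 0% = median of compound wells and 100% = cells with positive control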
Target sequence (Q8TDV0 whole entry, looked up): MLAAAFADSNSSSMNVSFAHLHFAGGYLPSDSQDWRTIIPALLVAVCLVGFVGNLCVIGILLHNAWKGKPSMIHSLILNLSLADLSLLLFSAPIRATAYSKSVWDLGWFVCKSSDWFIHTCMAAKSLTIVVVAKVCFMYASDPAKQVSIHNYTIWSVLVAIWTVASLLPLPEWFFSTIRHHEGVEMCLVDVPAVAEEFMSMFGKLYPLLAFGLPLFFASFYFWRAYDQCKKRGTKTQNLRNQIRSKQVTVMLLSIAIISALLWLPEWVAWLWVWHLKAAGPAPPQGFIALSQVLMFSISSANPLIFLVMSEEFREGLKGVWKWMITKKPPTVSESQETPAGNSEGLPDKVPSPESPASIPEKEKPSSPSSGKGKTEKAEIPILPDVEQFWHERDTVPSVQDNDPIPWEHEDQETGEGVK
TEAD-YAP inh = TEAD-YAP interaction inhibition; actives 1.4% (n = 640,000); HEK-TIYL cells, TEAD-Gal4/YAP UAS-luciferase luminescence; AID 1259422; inhibition, % at 9.12 µM; in the data active = inhibition above about 32%;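 note: 0% = median of test compound wells and 100% = reference inhibitor wells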
MITF inh conf = human MITF inhibition, confirmation; shares compounds with MITF primary; AlphaScreen MITF homodimerization, biotin/His-MITF beads; inhibition, % at 2.6 µM; actives 16% (n = 4,700);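 active = inhibition above a cutoff derived from the DMSO control wells, cut at about 28% in these data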;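 note: 0% = MITF dimer wells with DMSO only; inhibitors lower the bead chemiluminescence by keeping MITF from dimerizing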
AS interf ctr = counter-screen: compounds optically interfering with AlphaScreen; shares compounds with MITF primary; LysRS AlphaScreen counterscreen, signal interference, triplicate; inhibition, % at 2.6 µM; actives 7.6% (n = 4,700); AID 1259376;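 active = inhibition above a cutoff derived from the DMSO control wells, cut at about 30% in these data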
* = called active by the depositor; nt = no result given.

SMILES	MITF primary	FBW7 act	GPR151 ag	TEAD-YAP inh	MITF inh conf	AS interf ctr
CC(=O)NC(Cc1ccccc1Cl)C(=O)NC1CCN(S(C)(=O)=O)CC1 (centres undefined)	-1	0	3	11	nt	nt
NC(=O)c1ccc(NC(=O)[C@@H]2CCCC[C@@H]2C(=O)O)cc1	-4	0	1	0	nt	nt
Cc1ccc(N2C(=O)NC(=O)/C(=C\c3ccco3)C2=O)cc1C	5	0	1	4	nt	nt
Cc1ccc(S(=O)(=O)N2CCN(Cc3ccccc3Cl)CC2)cc1	57*	0	3	-14	-4	-7
CCOC(=O)C1CCCN(CC(=O)c2ccc(F)cc2)C1 (centres undefined)	69*	0	2	-12	-14	8
CC(Sc1nccn1C)C(=O)NC(c1ccccc1)c1ccccc1 (centres undefined)	-18	0	0	-1	nt	nt
CN1CCN(CC(=O)NCc2ccc3c(c2)OCO3)CC1	83*	0	0	10	6	18
CC1Sc2cc(S(=O)(=O)CCC(=O)Nc3cccc(Cl)c3)ccc2NC1=O (centres undefined)	-4	0	-1	0	nt	nt
CCCCN(CC)CCNC(=O)CNC(=O)Cn1cnc2ccccc2c1=O	14	0	0	9	nt	nt
CC(=O)Nc1ccc(Nc2nc(NCCCN3CCCC3=O)nc3c2ncn3C2CCCCC2)cc1	-3	0	-3	-11	nt	nt
O=C1CCCN1CCCNc1ccnc(NCCCN2CCCC2=O)n1	7	0	2	-6	nt	nt
Cc1cc(OCCN2CCNCC2)cc(C(C)C)c1	66*	0	2	-3	-2	20
COc1ccccc1Cc1nc2ccccc2nc1SCC(=O)Nc1ccc(OC)c(OC)c1	73*	0	4	-26	4	-6
Cc1cc(OCCN2CCN(C)CC2)ccc1[N+](=O)[O-]	56*	0	-2	-32	6	11
Cc1ccc2c(c1)N(CC(=O)N(C)Cc1ccccc1)C(=O)CO2	12	0	-1	-5	nt	nt
O=C(O)C1=NN(c2ccccn2)C(=O)CC1	77*	-1	-1	-39	-96	100*
CCc1ccc(C2CC(c3ccc(OC)cc3)n3nc(N)nc3N2)cc1 (centres undefined)	9	0	3	0	nt	nt
Brc1ccc(CN2CCN(Cc3cccnc3)CC2)cc1	84*	0	4	-4	1	9
CCN(CC)c1ccc(Nc2nc(Nc3ccc(N(CC)CC)cc3)nc(Sc3nc4ccccc4s3)n2)cc1	8	0	2	-6	nt	nt
COc1ccc(CN2CCCCCC2)cc1	2	0	0	5	nt	nt
COC(=O)c1ccc(NC(=O)CN2CCN(CC#N)CC2)cc1	71*	0	-1	-7	10	-3
O=C(O)c1cccc(-n2cccc2/C=C2/NC(=O)N(c3cccc(Cl)c3)C2=O)c1	21	0	0	5	nt	nt
O=C(NCc1ccc(F)cc1)C1CC(=O)N(c2ccc(F)cc2)C1 (centres undefined)	73*	0	-1	-4	9	14
C=CCN1C(=O)/C(=C/c2ccco2)S/C1=N/S(=O)(=O)c1ccc(Cl)cc1	87*	0	2	-12	13	17
CC(C)(C)c1ccc(C2/C(=C(\O)c3ccc(F)cc3)C(=O)C(=O)N2c2nncs2)cc1 (centres undefined)	3	0	0	-3	nt	nt
SMILES	MITF primary	FBW7 act	GPR151 ag	TEAD-YAP inh	MITF inh conf	AS interf ctr
CCCc1nc2ccccc2c(NC(=O)CN(C)CCc2ccc(OC)c(OC)c2)c1CC	70*	0	3	7	7	-1
Cc1cccc(NC(=O)c2sc3nc4c(cc3c2N)C(=O)CC(C)(C)C4)c1	16	1	-3	-2	nt	nt
COc1ccc(C)cc1NC(=O)CN(Cc1ccccc1)S(=O)(=O)c1ccc(Cl)cc1	3	0	1	-2	nt	nt
O=C(c1cccnc1)N1CCN(Cc2ccc(Br)cc2)CC1	69*	0	3	7	-5	-4
CCCS(=O)(=O)N1CCN(Cc2ccc3c(c2)OCO3)CC1	53*	0	-1	-6	10	18
O=S(=O)(c1ccc(F)cc1)N1CCN(Cc2cccc(Cl)c2)CC1	60*	0	1	1	5	14
CC(C)(C)c1csc(CN2CCN(CC(=O)N3CCOCC3)CC2)n1	54*	0	-1	-3	0	4
COc1ccccc1NC(=O)c1c(NC(=O)CCC(=O)O)sc2c1CCC(C(C)(C)C)C2 (centres undefined)	-11	0	1	-4	nt	nt
Cc1cccc(OCC(=O)OC2CCOC2=O)c1 (centres undefined)	11	0	1	2	nt	nt
c1ccc2c(CN3CCN(Cc4ccncc4)CC3)cccc2c1	55*	0	-1	-1	2	2
Cc1ccc([N+](=O)[O-])c(OCCN2CCN(Cc3ccccc3)CC2)c1	63*	0	0	8	13	8
Cc1ccccc1CN1CCN(Cc2ccncc2)CC1	60*	0	1	-7	-15	0
COc1cccc(CN2CCN(Cc3cc(OC)ccc3OC)CC2)c1	75*	0	1	8	-4	1
CC1CCC(N2CCN(Cc3cccnc3)CC2)CC1 (centres undefined)	84*	0	0	7	-5	15
CC(C)(C)c1nnc(NC(=O)CN2C(=O)C3C4C=CC(C4)C3C2=O)s1 (centres undefined)	68*	0	0	4	1	-10
COC(=O)c1cccc(S(=O)(=O)N2CCN(c3ccc(OC)cc3)CC2)c1	12	0	-1	1	nt	nt
CC(C)(C)c1ccc(/C=C2\N=C(c3ccccc3[N+](=O)[O-])OC2=O)cc1	10	0	0	10	nt	nt
O=C1C[C@@H](O)C(O)[C@@H]2[C@@H]3C(=O)N(C[C@@H]4CCCO4)C(=O)[C@@H]3CC[C@H]12 (some centres undefined)	0	0	1	nt	nt	nt
O=C(Cc1ccc(Cl)cc1)Nc1ncc([N+](=O)[O-])s1	13	0	-5	-36	nt	nt
O=C1CCC/C(=N\NC(=O)C2COc3ccccc3O2)C1 (centres undefined)	9	0	0	8	nt	nt
CCC(O)C1CCN(C(=O)CCc2nnc(CCCc3ccccc3)o2)CC1 (centres undefined)	5	0	-2	-67	nt	nt
COc1ccc(OC)c(CN2CCN(Cc3cccc(C)c3)CC2)c1	70*	0	0	2	0	0
O=C(CC1(O)C(=O)N(Cc2ccccc2Cl)c2ccccc21)c1cccs1 (centres undefined)	-5	0	1	7	nt	nt
COc1cc(OC)cc(C(=O)N2CCN(Cc3ccncc3)CC2)c1	84*	0	1	9	4	4
Cc1ccc2ncc(C(=O)N3CCCc4ccccc43)c(=O)n2c1	7	1	-1	-2	nt	nt
SMILES	MITF primary	FBW7 act	GPR151 ag	TEAD-YAP inh	MITF inh conf	AS interf ctr
COc1ccc(S(=O)(=O)N2CCC(N3CCN(Cc4ccccc4)CC3)CC2)cc1	78*	0	0	7	-2	0
COc1ccc(OC)c(CN2CCC(C(=O)NC(C)c3ccccc3)CC2)c1 (centres undefined)	52*	0	-1	-5	8	21
Fc1cccc(CN2CCN(CC3CC=CCC3)CC2)c1 (centres undefined)	83*	0	3	-4	-1	-3
N#Cc1ccc(-c2ccc(F)cc2)nc1SCC(=O)NC1CC1	52*	0	1	5	-3	3
CCCn1c(SCC(=O)NCC23CC4CC(CC(C4)C2)C3)n[nH]c1=O	-2	0	3	3	nt	nt
COc1cccc(CN2CCC(C(=O)N3CCN(c4ccccc4F)CC3)CC2)c1OC	52*	0	-1	1	8	11
